Results from PubChem BioAssay (Tox21).
Inconclusive results are not listed. Entries that show only a call come without a potency. Active and inactive are the calls of the source. Unless noted, calls come from the whole dose curve; as a rule, active = well fitted curve in the direction sought with a large enough effect in the repeat runs; inconclusive = weak or mixed curves; inactive = no such curve, though single readings can be large; an effect the other way counts as inactive or inconclusive.

Legend:
[1] = qHTS assay to identify small molecule antagonists of the estrogen related receptor (ERR) signaling pathway from Tox21 library - cell viability counter screen (AID 1224834); conditions: ERR reporter cells viability, CellTiter-Fluor, 17.5 h; series mostly up to 92.4 µM; note: nearly all actives have a fitted effect of over 30% in size
Method in brief: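 In this quantitative HTS format, ERR cells receive compounds in DMSO and are incubated for 17.5 h at 37 C. Live-cell protease activity is then detected with CellTiter-Fluor.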

[2] = target: Luciferin 4-monooxygenase (Photinus pyralis) (UniProt P08659); assay: qHTS assay to identify small molecule inhibitors of firefly luciferase (AID 1224835); note: nearly all actives have a fitted effect of over 25% in size; note: potency is the fitted concentration of half-maximal effect; conditions: purified P. pyralis luciferase, luminescence inhibition; series mostly up to 115 µM
Method in brief: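 Biochemical qHTS: compounds run as interplate titrations against purified firefly enzyme, with D-luciferin and ATP each at its KM concentration. Light output recorded by CCD imaging.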

[3] = qHTS assay to identify small molecule agonists of the constitutive androstane receptor (CAR) signaling pathway - cell viability counter screen (AID 1224836); conditions: HepG2-CYP2B6-hCAR viability, CellTiter-Fluor, 23 h, PK11195 added to every well; series mostly up to 92.4 µM; note: nearly all actives have a fitted effect of over 45% in size
Method in brief: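 Cells were seeded and incubated 4 hrs. Compounds were added across 15 concentrations together with PK11195 at 0.75 uM final. Plates were incubated 23 hrs at 37 C. CellTiter-Fluor was added and fluorescence measured.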

[4] = qHTS assay to identify small molecule antagonists of the constitutive androstane receptor (CAR) signaling pathway - cell viability counter screen (AID 1224837); conditions: HepG2-CYP2B6-hCAR viability, CellTiter-Fluor, 23 h, co-treated with 50 nM CITCO; series mostly up to 92.4 µM; note: nearly all actives have a fitted effect of over 45% in size
Method in brief: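 In quantitative HTS format, compounds at 15 concentrations were applied to HepG2 cells double-transfected with hCAR and CYP2B6-2.2kb under 50 nM CITCO stimulation; live-cell protease activity was read after 23 hr via CellTiter-Fluor.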

[5] = target: Nuclear receptor subfamily 1 group I member 3 (Homo sapiens) (UniProt Q14994); assay: qHTS assay to identify small molecule antagonists of the constitutive androstane receptor (CAR) signaling pathway (AID 1224838); conditions: HepG2-CYP2B6-hCAR luciferase, CITCO-stimulated, 24 h; series mostly up to 92.4 µM; note: nearly all actives have a fitted effect of over 40% in size
Method in brief: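 CITCO-stimulated (50 nM final) HepG2 cells stably transfected with hCAR and CYP2B6-2.2kb luciferase were exposed to compounds at 15 concentrations for 24 h at 37 C/5% CO2. A luciferase reagent was added and luminescence recorded after 30 min.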

[6] = target: Nuclear receptor subfamily 1 group I member 3 (Homo sapiens) (UniProt Q14994); assay: qHTS assay to identify small molecule agonists of the constitutive androstane receptor (CAR) signaling pathway (AID 1224839); conditions: HepG2 hCAR CYP2B6-luciferase, agonist mode, 24 h; series mostly up to 92.4 µM; note: nearly all actives have a fitted effect of over 15% in size; note: potency is the fitted concentration of half-maximal effect
Method in brief: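 Cells were plated and incubated 4 hrs, then dosed with compounds at 15 concentrations. PK11195 was added to 0.75 uM final. After 24 hrs at 37 C, luciferase luminescence was measured.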

[7] = qHTS assay to identify small molecule antagonists of the estrogen related receptor signaling pathway with the pleiotropic PPARgamma coactivator (PGC) from Tox21 10K library - cell viability counter screen (AID 1224840; active = well fitted cell-killing curve with a large enough effect in the repeat runs, not every such curve was filed as active; note: nearly all actives have a fitted effect of over 40% in size); conditions: PGC/ERR reporter cells viability, CellTiter-Fluor, 17.5 h; series mostly up to 92.4 µM
Method in brief: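 Viability counter screen, PGC/ERR cells: 17.5 h compound exposure at 37 C, CellTiter-Fluor fluorescence endpoint.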

[8] = target: Thyrotropin receptor (Homo sapiens) (UniProt P16473); assay: qHTS assay to identify small molecule agonists of the thyroid stimulating hormone receptor (TSHR) signaling pathway (AID 1224843; calls by dose curve; note: nearly all actives have a fitted effect of over 45% in size); conditions: TSHR-HEK293 cells, cAMP HTRF, agonist mode, 30 min; series mostly up to 92.4 µM
Method in brief: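 HEK293/TSHR, 800 cells/well; cpd 30 min RT; add cAMP-d2 + anti-cAMP-cryptate, 1 h RT; fluorescence read on plate reader. 15-pt titration, n=3.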

[9] = qHTS assay to identify small molecule antagonists of the estrogen related receptor signaling pathway with the pleiotropic PPARgamma coactivator (PGC) from Tox21 10K library (AID 1224841; call rule not given here; note: actives are mostly falling curves and most rising ones were filed inactive; nearly all actives have a fitted effect of over 50% in size); conditions: PGC/ERR reporter cell line, ONE-Glo luciferase, 18 h; series mostly up to 92.4 µM
Method in brief: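 In the PGC/ERR line, DMSO solutions of test chemicals are pin-delivered to 2,000 cells/well six hours after dispensing. Following eighteen hours' incubation, One-Glo reagent is added and luminescence recorded.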

[10] = qHTS assay to identify small molecule agonists of the estrogen related receptor signaling pathway with the pleiotropic PPARgamma coactivator (PGC) from Tox21 10K library (AID 1224842); conditions: PGC/ERR reporter cell line, luciferase ONE-Glo, 18 h; series mostly up to 92.4 µM; note: nearly all actives have a fitted effect of over 15% in size
Method in brief: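 PGC/ERR reporter cell line, 2,000 cells per well, incubated 6 h at 37 C before 23 nL compound in DMSO was added. After 18 h at 37 C, One-Glo luminescence read following 30 min at room temperature.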

Luciferin 4-monooxygenase (Photinus pyralis), sequence (P08659 whole entry, looked up): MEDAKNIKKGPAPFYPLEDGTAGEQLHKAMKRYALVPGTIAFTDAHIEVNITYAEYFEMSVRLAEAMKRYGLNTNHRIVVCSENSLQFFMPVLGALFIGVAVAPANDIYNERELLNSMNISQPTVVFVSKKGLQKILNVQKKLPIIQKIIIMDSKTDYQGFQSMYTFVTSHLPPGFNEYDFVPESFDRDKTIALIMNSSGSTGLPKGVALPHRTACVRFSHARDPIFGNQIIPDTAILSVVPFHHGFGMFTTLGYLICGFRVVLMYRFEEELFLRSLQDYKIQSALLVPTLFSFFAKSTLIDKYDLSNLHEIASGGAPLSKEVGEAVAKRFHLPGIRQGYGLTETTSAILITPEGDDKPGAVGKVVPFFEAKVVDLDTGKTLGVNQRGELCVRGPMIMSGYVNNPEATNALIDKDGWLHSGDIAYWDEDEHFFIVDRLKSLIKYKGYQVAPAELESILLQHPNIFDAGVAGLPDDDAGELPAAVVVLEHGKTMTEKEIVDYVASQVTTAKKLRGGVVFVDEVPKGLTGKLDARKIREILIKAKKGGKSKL
Nuclear receptor subfamily 1 group I member 3 (Homo sapiens), sequence (Q14994 whole entry, looked up): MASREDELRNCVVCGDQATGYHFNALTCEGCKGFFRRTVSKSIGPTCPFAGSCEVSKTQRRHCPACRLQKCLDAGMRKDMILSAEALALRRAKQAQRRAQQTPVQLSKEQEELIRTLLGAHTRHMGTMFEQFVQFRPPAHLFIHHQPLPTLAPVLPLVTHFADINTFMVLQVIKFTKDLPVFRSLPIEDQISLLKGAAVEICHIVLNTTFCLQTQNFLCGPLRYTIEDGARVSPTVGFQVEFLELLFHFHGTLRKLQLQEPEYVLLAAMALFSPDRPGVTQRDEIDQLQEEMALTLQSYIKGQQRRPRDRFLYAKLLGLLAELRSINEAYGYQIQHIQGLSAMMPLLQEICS
Thyrotropin receptor (Homo sapiens), sequence (P16473 whole entry, looked up): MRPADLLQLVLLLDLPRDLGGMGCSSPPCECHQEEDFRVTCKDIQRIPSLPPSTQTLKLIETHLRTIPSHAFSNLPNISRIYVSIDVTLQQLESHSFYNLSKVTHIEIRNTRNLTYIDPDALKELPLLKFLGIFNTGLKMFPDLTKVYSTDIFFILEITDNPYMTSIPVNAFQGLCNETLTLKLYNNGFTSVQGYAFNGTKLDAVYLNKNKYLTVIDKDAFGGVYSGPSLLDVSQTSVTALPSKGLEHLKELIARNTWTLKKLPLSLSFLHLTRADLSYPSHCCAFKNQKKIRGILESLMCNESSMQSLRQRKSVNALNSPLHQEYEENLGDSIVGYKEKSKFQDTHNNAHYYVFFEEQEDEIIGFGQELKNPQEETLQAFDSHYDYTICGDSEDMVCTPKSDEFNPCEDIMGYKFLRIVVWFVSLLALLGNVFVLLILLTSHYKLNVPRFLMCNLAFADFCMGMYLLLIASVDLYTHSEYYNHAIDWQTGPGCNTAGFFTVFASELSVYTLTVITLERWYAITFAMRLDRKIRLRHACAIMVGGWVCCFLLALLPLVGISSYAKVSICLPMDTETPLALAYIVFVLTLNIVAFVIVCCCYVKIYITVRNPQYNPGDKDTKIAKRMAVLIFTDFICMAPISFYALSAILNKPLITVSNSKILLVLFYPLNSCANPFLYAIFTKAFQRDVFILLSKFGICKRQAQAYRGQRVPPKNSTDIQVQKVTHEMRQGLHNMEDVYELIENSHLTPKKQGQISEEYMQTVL

SMILES	Potency [1]	Potency [2]	Potency [3]	Potency [4]	Potency [5]	Potency [6]	Potency [7]	Potency [8]	Potency [9]	Potency [10]
CN1C(=O)COc2c(C(=O)NC3CN4CCC3CC4)cc(Cl)cc21 (configuration not stated)	inactive	inactive	inactive	inactive	inactive	inactive	inactive	inactive	–	–
N=C(N)[Se]	inactive	inactive	inactive	inactive	inactive	inactive	inactive	inactive	–	–
C=C(Cl)CSC(=S)N(CC)CC	inactive	inactive	inactive	inactive	inactive	–	inactive	–	–	–
CC(C)(C)C(=O)C(Cl)Cl	inactive	inactive	inactive	inactive	inactive	–	inactive	inactive	–	–
C/C=C/CC#N	inactive	inactive	inactive	inactive	inactive	inactive	inactive	inactive	–	–
CCN(CCO)CCO	inactive	inactive	inactive	inactive	inactive	inactive	inactive	inactive	–	–
CCC1(c2ccccc2)C(=O)N(COC)C(=O)N(COC)C1=O	inactive	inactive	inactive	inactive	inactive	–	inactive	inactive	inactive	inactive
CCOC(=O)NC(C)(C)Cc1ccc(Cl)cc1	inactive	inactive	inactive	inactive	inactive	–	inactive	inactive	–	–
CCCCCCCCBr	inactive	inactive	inactive	inactive	inactive	inactive	inactive	inactive	–	–
CCN[C@@H](C)Cc1cccc(C(F)(F)F)c1	inactive	inactive	inactive	inactive	inactive	inactive	inactive	inactive	–	–
ClCCCCCCCl	inactive	inactive	inactive	inactive	inactive	inactive	inactive	inactive	–	–
COP(=O)(O)OC	inactive	inactive	inactive	inactive	inactive	inactive	inactive	inactive	–	–
CNC(=O)Oc1ccccc1C(C)C	inactive	inactive	inactive	inactive	inactive	–	inactive	–	inactive	inactive
CNC(=O)O/N=C(/CSC)C(C)(C)C	inactive	inactive	inactive	inactive	inactive	–	inactive	inactive	–	–
COc1ccc(CN2CCNCC2)c(OC)c1OC	inactive	inactive	inactive	inactive	inactive	–	inactive	–	inactive	inactive
CC(C)N(Cc1ccccc1)C(=O)C(C)(C)C	inactive	inactive	inactive	inactive	inactive	–	inactive	inactive	–	–
CCCOC(=O)c1cncn1C(C)c1ccccc1 (configuration not stated)	inactive	inactive	inactive	inactive	inactive	–	inactive	inactive	inactive	inactive

SMILES	Potency [1]	Potency [2]	Potency [3]	Potency [4]	Potency [5]	Potency [6]	Potency [7]	Potency [8]	Potency [9]	Potency [10]
N#CN	inactive	inactive	inactive	inactive	–	inactive	inactive	–	–	–
CC#Cc1cc(C)nc(Nc2ccccc2)n1	inactive	39.9 µM (active)	inactive	inactive	–	30.6 µM (active)	inactive	inactive	–	–
CC(C)NCC(O)c1ccc([N+](=O)[O-])cc1 (configuration not stated)	inactive	inactive	inactive	inactive	–	inactive	inactive	–	–	–
O=CCCl	inactive	inactive	inactive	inactive	–	inactive	inactive	inactive	–	–
O=C1CC(=O)NC(=O)N1	inactive	inactive	inactive	inactive	–	inactive	inactive	inactive	–	–
C/C(=N\NC(=O)Nc1cc(F)cc(F)c1)c1ncccc1C(=O)O	inactive	inactive	inactive	inactive	–	inactive	inactive	inactive	–	–
O=C(O)c1c(Cl)ccc2cc(Cl)cnc12	inactive	inactive	inactive	inactive	–	inactive	inactive	inactive	–	–
CN(C)C1CCCCC1	inactive	inactive	inactive	inactive	–	inactive	inactive	–	inactive	inactive
CC(Cl)(Cl)Cl	inactive	inactive	inactive	inactive	–	inactive	inactive	inactive	inactive	inactive
C#CC(C)(C)O	inactive	inactive	inactive	inactive	–	inactive	inactive	–	inactive	inactive
C=C(C)[C@H]1CN[C@H](C(=O)O)[C@H]1CC(=O)O	inactive	inactive	inactive	inactive	–	inactive	inactive	–	–	–
CCN1CCCC1CNC(=O)C(O)(c1ccccc1)c1ccccc1 (configuration not stated)	inactive	inactive	inactive	inactive	–	inactive	inactive	inactive	–	–
C[C@H](N)C(=O)c1ccccc1	inactive	inactive	inactive	inactive	–	inactive	inactive	inactive	–	–
CCc1cc(OC)c(C[C@H](C)N)cc1OC	inactive	inactive	inactive	inactive	–	inactive	inactive	inactive	–	–
Oc1ccc(Cc2ccc(O)cc2)cc1	inactive	40.2 µM (active)	inactive	inactive	–	54.9 µM (active)	inactive	inactive	inactive	inactive
CCCCCCCC(=O)Cl	inactive	inactive	inactive	inactive	–	inactive	inactive	inactive	–	–
